Reference: PubChem BioAssay AID624300 (Southern Research Specialized Biocontainment Screening …, 2012)
About 360 (15%) of roughly 2,400 compounds were called active.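 How the source made its calls: active means viability falls under 70% at one or more tested concentrations, taken as toxicity; inactive means viability stays over 70% at every dose.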 A selection follows. Entries that show only a call come without a potency. Potency and affinity values are given separately.

Test: viability loss in HeLa cells – cytotoxicity control for MgcRacGAP inhibitor project, dose response (AID 624300)
Conditions: CellTiter-Glo luminescence, 24 h; series mostly up to 100 µM

Structure (SMILES) | outcome
Cc1c(N(C)C)nc2ccccc2c1N | inactive
O=C(O)CC1SC(=Nc2ccc(O)cc2)NC1=O (centres undefined) | inactive
COc1cc(/C=N/NC2=NCCCCC2)ccc1O | inactive
S=c1[nH]nc(Nc2ccccc2Cl)s1 | inactive
COc1cc(/C=C2\SC(=Nc3ccc(Cl)c(C(=O)O)c3)NC2=O)c(Br)c(Br)c1O | inactive
O=C1NC(=S)S/C1=C\C=C\c1ccc([N+](=O)[O-])o1 | inactive
O=C1NC(=NCc2ccccc2)S/C1=C/c1ccc(O)cc1 | inactive
Cc1cc(/C=C2\SC(=S)NC2=O)c(C)[nH]1 | inactive
CCOC(=O)C1CCN(Cc2cccc(Oc3ccccc3)c2)CC1 | inactive
COc1cc(/C=N/NC(=O)c2cn(-c3cccc(C)n3)cn2)ccc1O | inactive
COc1cc([C@H]2OC[C@H]3[C@@H]2CO[C@H]3c2ccc(O)c(OC)c2)ccc1O | inactive
O=C(CN1CCN(c2ccc(O)cc2)CC1)N(C1CC1)C1CCS(=O)(=O)C1 (centres undefined) | inactive
N#C/C(=C/c1ccc(O)c(O)c1)C(=O)NCc1ccc(Cl)cc1 | inactive
C=CCc1ccc(OCCOCCNCCCC)c(OC)c1 | inactive
COc1ccc(CNCC(=O)Nc2cc(OC)cc(OC)c2)cc1 | inactive
COc1ccc(NC2CCCN(C(=O)c3ccc4[nH]c(C)c(C)c4c3)C2)cc1 (centres undefined) | inactive
Cc1ccc(NC(=O)CCC(=O)N/N=C/c2ccc(O)cc2O)cc1 | inactive

Structure (SMILES) | outcome
Cc1ccc(O)c(N=Cc2cc(Cc3ccccc3)cc([N+](=O)[O-])c2O)c1 | inactive
Cc1cccc(C=Nc2ccc3c4c(cccc24)CC3)c1O | inactive
Cc1ccc(O)c(N=Cc2sc3ccccc3c2Cl)c1 | inactive
C=CCc1cccc(C=Nc2cc(Br)ccc2O)c1O | inactive
O=C(CN1CCN(c2ccccn2)CC1)Nc1ccc(F)cc1 | inactive
CCOc1cc(C=NNC(=O)c2cccc(S(=O)(=O)N3CCCC3)c2)ccc1O | inactive
COCCCNC(=O)/C(C#N)=C/c1c(N2CCN(c3ccc(OC)cc3)CC2)nc2c(C)cccn2c1=O | inactive
O=C(c1ccco1)N1CCN(Cc2cccc([N+](=O)[O-])c2)CC1 | inactive
COc1cc(OC)c(OC)cc1/C=N/N(C)c1ccccc1 | inactive
COc1cc(/C=N/N(C)c2ccccc2)ccc1O | inactive
COc1ccc(Cn2c(O)c(/C=N/NC(=O)c3cccnc3)c3ccccc3c2=O)cc1 | inactive
CCOC(=O)c1[nH]c2ccccc2c1NC(=S)Nc1ccccc1C | inactive
CCN(CC)S(=O)(=O)c1ccc(C)c(NC(=O)CN2CCN(C)CC2)c1 | inactive
Oc1ccc(/C=N/Nc2nc(N3CCCC3)nc(N3CCCC3)n2)cc1O | inactive
Oc1ccc(/C=N/Nc2cccc(Cl)n2)c(O)c1 | inactive
Oc1ccc(/C=N/Nc2cc(N3CCOCC3)nc(N3CCOCC3)n2)cc1 | inactive
Cc1nc(Cl)cc(N/N=C/c2ccc(O)cc2O)n1 | inactive
